High-throughput results from PubChem.
Compounds with a hit are over-represented: about 1.3% of the library has one in this group of screens.
PrP 5UTR inh: suppresses PrP 5' UTR mRNA reporter expression; cell-based PrP 5' UTR mRNA reporter, plate reader; actives 0.35% (n = 340,000); AID 488862; inhibition, % (concentration not given with the values); in the data active = inhibition above about 52%
Mtb UGM inh: inhibitors of M. tuberculosis UDP-galactopyranose mutase; purified UGM, fluorescence polarization probe displacement; inhibition, % at 10 µM; actives 0.06% (n = 320,000); AID 504406; in the data active = inhibition above about 10%, passing the limit was not always enough; inconclusive = no clear call, values can overlap the other calls
FadD28 FP inh: blocks FadD28 binding to the bisubstrate probe; fluorescence polarization; actives 0.22% (n = 360,000); AID 588549; inhibition, % at 12.5 µM; in the data active = inhibition above about 8.5%, passing the limit was not always enough; inconclusive = no clear call, values can overlap the other calls
RecA intein inh: blocks M. tuberculosis RecA intein splicing | P9WHJ3 | cell-free RecA intein splicing, fluorescence | inhibition, % (no concentration beside the values) | actives 0.75% (n = 290,000) | AID 2221; in the data active = inhibition above about 30%; inconclusive = no clear call, values can overlap the other calls
Target sequence (P9WHJ3 whole entry, looked up): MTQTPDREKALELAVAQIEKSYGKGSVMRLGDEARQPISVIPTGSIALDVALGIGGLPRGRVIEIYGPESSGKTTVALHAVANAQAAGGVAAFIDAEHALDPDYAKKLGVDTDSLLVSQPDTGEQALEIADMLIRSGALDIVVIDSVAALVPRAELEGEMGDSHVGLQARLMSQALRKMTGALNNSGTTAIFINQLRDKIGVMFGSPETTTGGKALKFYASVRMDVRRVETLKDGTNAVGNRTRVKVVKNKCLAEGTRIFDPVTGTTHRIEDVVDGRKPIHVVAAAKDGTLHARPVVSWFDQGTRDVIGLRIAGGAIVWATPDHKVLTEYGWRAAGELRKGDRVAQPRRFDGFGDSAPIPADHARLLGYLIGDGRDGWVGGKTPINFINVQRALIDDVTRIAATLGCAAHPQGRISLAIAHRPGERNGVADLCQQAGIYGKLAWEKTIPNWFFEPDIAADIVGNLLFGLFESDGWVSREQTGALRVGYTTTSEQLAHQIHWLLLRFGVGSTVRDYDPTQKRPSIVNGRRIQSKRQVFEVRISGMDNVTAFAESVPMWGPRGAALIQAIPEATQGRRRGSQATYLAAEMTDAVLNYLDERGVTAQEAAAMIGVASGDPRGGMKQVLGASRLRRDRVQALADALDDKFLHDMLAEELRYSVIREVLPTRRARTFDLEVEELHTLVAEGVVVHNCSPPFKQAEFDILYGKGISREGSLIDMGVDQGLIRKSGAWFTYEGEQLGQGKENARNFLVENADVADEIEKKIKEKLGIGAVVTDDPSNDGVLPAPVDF
BJeLR viability: kills HRASV12-expressing BJeLR cells | actives 0.17% (n = 300,000) | AID 1554 | BJeLR (HRASV12) viability, CellTiter-Glo ATP luminescence, 48 h | inhibition, % (concentration not given with the values); in the data active = inhibition above about 50%; inconclusive = no clear call, values can overlap the other calls
Rv3671c inh: inhibitors of M. tuberculosis serine protease Rv3671c; P9WHR9; inhibition, % at 5.96 µM; actives 0.048% (n = 320,000); AID 2606; in the data active = inhibition above about 38%;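 also: extracellular domain of Rv3671c used as enzyme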
A number is an active result.

`Cn1cnc([N+](=O)[O-])c1NC(C)(C)C` gave PrP 5UTR inh inactive, Mtb UGM inh inactive, FadD28 FP inh inactive, RecA intein inh inactive, BJeLR viability inactive and Rv3671c inh inactive.
Screening CCc1sc(/C=C(/C#N)C(N)=S)cc1[N+](=O)[O-] returned PrP 5UTR inh inactive and FadD28 FP inh 18.
For Nc1ccc2c(c1)C(=O)c1ccccc1-2 the results were PrP 5UTR inh inactive, Mtb UGM inh inactive, FadD28 FP inh inactive, RecA intein inh inactive, BJeLR viability inactive and Rv3671c inh inactive.
Screening CC(=O)Nc1ccc(-c2ccnc3c2CC(C(=O)Nc2cccc(C(F)(F)F)c2)O3)cc1 (configuration not stated) returned FadD28 FP inh inactive.
Cc1[nH][nH]c(=O)c1C(c1ccc(O)c([N+](=O)[O-])c1)c1c(C)[nH][nH]c1=O was read as PrP 5UTR inh inactive, Mtb UGM inh inactive, FadD28 FP inh inactive, RecA intein inh inactive, BJeLR viability inactive and Rv3671c inh inactive.
Screening CC(=O)NC1C(=O)N(CCN2CCOCC2)c2ccc(C)cc21 (configuration not stated) returned PrP 5UTR inh inactive, Mtb UGM inh inactive, FadD28 FP inh inactive, RecA intein inh 65, BJeLR viability inactive and Rv3671c inh inactive.
CC(=O)NC1C(=O)N(CCN2CCOCC2)c2ccc(F)cc21 (configuration not stated) was read as PrP 5UTR inh inactive, Mtb UGM inh inactive, FadD28 FP inh inactive, RecA intein inh 41 and BJeLR viability inactive.
COC(=O)c1ccccc1Sc1ncnc2onc(C)c12 was read as PrP 5UTR inh inactive, Mtb UGM inh inactive, FadD28 FP inh inactive, RecA intein inh 46, BJeLR viability inactive and Rv3671c inh inactive.
For O=C(NN1C(=O)/C(=C/c2ccc(O)cc2)SC1=S)c1cccc(O)c1 the results were PrP 5UTR inh inactive, Mtb UGM inh inactive, FadD28 FP inh 19, RecA intein inh inactive, BJeLR viability inactive and Rv3671c inh inactive.
Nc1nc(CCl)nc(Nc2cccc3ccccc23)n1 was read as Mtb UGM inh inactive, FadD28 FP inh inactive, RecA intein inh inactive, BJeLR viability 125 and Rv3671c inh inactive.
O=C(CSCC(=O)Nc1ccccc1)N/N=C/c1c(O)ccc2ccccc12 was read as PrP 5UTR inh inactive, Mtb UGM inh inactive, FadD28 FP inh inactive, RecA intein inh inactive, BJeLR viability inactive and Rv3671c inh inactive.
CC1(C)N=C(SCC(=O)Nc2ccc(Cl)cc2)C(c2ccc(Cl)cc2)=N1 was read as PrP 5UTR inh inactive, Mtb UGM inh inactive, FadD28 FP inh inactive, RecA intein inh 44, BJeLR viability inactive and Rv3671c inh inactive.
Screening Cc1nn(-c2ccccc2C(=O)O)c(=O)c2ccccc12 returned PrP 5UTR inh inactive, Mtb UGM inh inactive, FadD28 FP inh inactive, RecA intein inh inactive, BJeLR viability inactive and Rv3671c inh inactive.
Screening CCc1nc2ccc(C(=O)N3CCN(S(=O)(=O)CC)CC3)cn2c1N(CC)CCOC returned FadD28 FP inh inactive.
`Cc1ccc(C2C(C#N)=C(N)Oc3n[nH]c(-c4ccccc4)c32)o1` (configuration not stated) gave PrP 5UTR inh inactive, Mtb UGM inh inactive, FadD28 FP inh inactive, RecA intein inh 88, BJeLR viability inactive and Rv3671c inh inactive.
COc1ccc(OC)c2sc(N(CCCN(C)C)C(=O)c3ccc(S(=O)(=O)N4CCc5ccccc5C4)cc3)nc12 was read as Mtb UGM inh inactive, RecA intein inh inactive, BJeLR viability 89 and Rv3671c inh inactive.
Cc1cc(C(=O)N/N=C/c2cccc(OC(=O)c3ccco3)c2)n[nH]1 was read as PrP 5UTR inh inactive, Mtb UGM inh inactive, FadD28 FP inh inactive, RecA intein inh 44, BJeLR viability inactive and Rv3671c inh inactive.
For O=C(Nc1ccccc1)OC[C@@H]1C=CS(=O)(=O)N1Cc1ccc(Br)cc1 the results were FadD28 FP inh inactive.
O=C1c2ccccc2CCC12OC2c1ccc([N+](=O)[O-])cc1 (configuration not stated) was read as FadD28 FP inh inactive.
`COc1cc(/C=C/[N+](=O)[O-])ccc1O` gave PrP 5UTR inh inactive, Mtb UGM inh inactive, FadD28 FP inh inactive, RecA intein inh inactive, BJeLR viability 72.5 and Rv3671c inh inactive.
`COc1ccc(NC(=O)C2(C)Cc3c(-c4ccc(NC(C)=O)cc4)ccnc3O2)cc1OC` (configuration not stated) gave FadD28 FP inh inactive.
For O=C(O)CCS(=O)(=O)c1nc(-c2cccs2)cc(C(F)(F)F)n1 the results were Mtb UGM inh inactive, FadD28 FP inh inactive, RecA intein inh inactive, BJeLR viability inactive and Rv3671c inh inactive.
Nc1ccc2nc3c(=O)n(C4CCCCC4)c(=O)[nH]c3nc2c1 was read as PrP 5UTR inh inactive, Mtb UGM inh 36.5, FadD28 FP inh inactive, RecA intein inh inactive, BJeLR viability inactive and Rv3671c inh inactive.
